Measured values taken from PubChem BioAssay (NCI).
This is part of a sample that, as a whole, favours compounds with a hit. Of some 79,000 tested, about 15% had one in any assay. Unmarked numbers belong to inactive results. Active and inactive are the calls of the source. No stated cut-off is given here; in the data, active means growth inhibition above about 70%; inactive means the rest.

Assay: NCI Yeast Anticancer Drug Screen. Data for the bub3 strain (AID 167)
Settings: S. cerevisiae bub3 mutant strain, active compounds read high
Method: Growth inhibition of yeast strains with defined genetic alterations is measured as a screen for potential anti-cancer activity. Selected strains with alterations in DNA damage repair or cell cycle control were exposed to compounds and growth inhibition was measured relative to vehicle treated controls. The strain used in this assay is bub3

[1] = at 5.0 µM (retest, dose inferred, filed as 0.5)
[2] = at 50.0 µM (retest, dose inferred, filed as 5.0)

SMILES	growth inhibition [1]	growth inhibition [2]	growth inhibition (at 50.0 µM)
Cc1ccc(C(=O)CCCN2CCOCC2)c(C)c1	30%	69%	73.8% (active)
C=CCOC(=O)N(C(=O)OCC=C)C(Cc1ccc(O)cc1)C(=O)NNc1ccccc1 (configuration not stated)	16%	90% (active)	70%
Oc1ccc(-c2ccc3ccccc3c2)cc1	1%	98% (active)	99.2% (active)
O=C1/C(=C(/Br)I)c2ccccc2-c2ccccc21	99% (active)	89% (active)	75.7% (active)
Cn1c(=O)c2c(nc(OCC(C)(C)C)n2C)n(C)c1=O	0%	3%	16.9%
CC1(C)OC2COC3(CNO)OC(C)(C)OC3C2O1 (configuration not stated)	3%	5%	63.9%
CCN(CC)CCCCCCNc1cc(C)cc2ccc(C)nc12	7%	62%	79.7% (active)
CCCCCOC(=S)SSSC(=S)OCCCCC	0%	98% (active)	28.2%
CC(=O)/C(=C\c1ccc(N(C)C)cc1)C(C)=[N+](C)C(=O)c1c(/[N+](C)=C(C)\C(=C\c2ccc(N(C)C)cc2)C(C)=O)ncn1C	10%	43%	43.4%
CCN(CC)CCCCCCNc1cc(C)cc2cccnc12	14%	76% (active)	18.9%
C[Si](C)(CCC(=O)O)O[Si](C)(C)CCC(=O)O	-9%	99% (active)	99.5% (active)
O=C(O)/C=C/c1ccc2c(c1)CC1(Cc3ccccc3C1)C2	85% (active)	92% (active)	78.5% (active)
CSC(SC)(C(=O)O)c1cc(C)no1	14%	7%	5.2%
CCOC(=O)/C=C1/C(=O)OC2C1OC1OC(C)(C)OC12 (configuration not stated)	33%	100% (active)	26.1%
